Compounds with a hit are over-represented: about 31% of the library has one in this group of screens.
CYP2C9 activ: increases human cytochrome P450 2C9 activity. P11712. recombinant CYP2C9, luciferin-H conversion, luminescence; stronger effect = higher value; factor 1 = untreated enzyme, 0 = blocked. activation factor at 5 µM. 96,000 tested, 1.4% active;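 active = activation factor of 2 or more for CYP2C9 at a 5 µM dose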;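 also: 0 = sulfaphenazole-blocked wells and 1 = vehicle-only wells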
CYP2C19 act: activators of human cytochrome P450 2C19; 96,000 tested, under 10 active; activation factor at 5 µM; AID 1025; P33261; recombinant CYP2C19, luciferin-H EGE luminescence; stronger effect = higher value; 0 = fully inhibited enzyme, 1 = untreated enzyme;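 active = activation factor of at least 2 at 5 µM in the primary screen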;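 also: 0 = wells with 2.5 mM tranylcypromine and 1 = vehicle-only wells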
Target sequence (P33261 whole entry, looked up): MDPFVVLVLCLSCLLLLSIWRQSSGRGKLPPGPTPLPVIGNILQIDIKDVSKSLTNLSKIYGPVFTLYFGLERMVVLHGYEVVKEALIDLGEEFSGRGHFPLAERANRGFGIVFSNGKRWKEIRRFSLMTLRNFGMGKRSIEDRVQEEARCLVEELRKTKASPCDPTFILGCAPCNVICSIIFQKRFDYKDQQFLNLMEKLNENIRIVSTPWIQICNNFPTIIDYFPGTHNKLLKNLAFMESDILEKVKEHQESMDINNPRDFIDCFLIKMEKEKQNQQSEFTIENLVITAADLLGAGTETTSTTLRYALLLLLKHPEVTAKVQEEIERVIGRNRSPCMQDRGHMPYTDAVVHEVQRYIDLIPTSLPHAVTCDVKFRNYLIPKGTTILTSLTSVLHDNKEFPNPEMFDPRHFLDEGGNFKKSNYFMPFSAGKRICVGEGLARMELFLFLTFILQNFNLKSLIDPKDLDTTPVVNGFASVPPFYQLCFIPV
CYP2C9 inhib: inhibitors of human CYP2C9; P11712; CYP2C9 Supersomes, luciferin-H conversion, luminescence; inhibition, % at 5 µM; 96,000 tested, 20% active;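 active = blocking of liver enzyme CYP2C9 beyond about 50% at 5 µM, limit read from the data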
PLAP act: human PLAP activation. P05187. purified PLAP enzyme, luminescent substrate read-out; stronger effect = higher value. activation fold at 20 µM. 96,000 tested, 1.2% active. AID 696; in the data active = activation fold above about 2
CYP2C19 inh: inhibitors of human CYP2C19. inhibition, % at 5 µM. 96,000 tested, 21% active. CYP2C19 Supersomes, luciferin-H EGE luminescence, 30 min. P33261;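 active = CYP2C19 inhibition above a set limit at 5 µM in the primary screen, cut at about 50% in these data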;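 also: plate controls were negative control wells for no effect and 2.5 mM tranylcypromine positive control for full effect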
The depositor's hits bear a star; . = no result shown.

SMILES	CYP2C9 activ	CYP2C19 act	CYP2C9 inhib	PLAP act	CYP2C19 inh
Cc1ccc2cc(C(c3nnnn3C3CCCC3)N(Cc3ccco3)Cc3cccs3)c(=O)[nH]c2c1 (stereo not drawn)	0.6	0.5	41.6	1.6	48.7
O=C(COc1ccc(Br)cc1Br)NC(=S)N1CCCc2ccccc21	0.2	1.1	76.8*	1.3	-8.7
CCn1cc(Br)c(C(=O)NN)n1	1.2	0.9	-23.3	1	8.2
Cn1c(-c2ccc(F)cc2)cnc1NCc1ccc(F)cc1	0.7	0.3	28.1	0.9	68.9*
CC(C)(C)c1ccc(-c2nnc3sc(-c4ccncc4)nn23)cc1	0.5	0.4	53.4*	0.9	58.3*
Cc1ccccc1-c1nnn(CC(=O)N2CCN(S(=O)(=O)c3ccc(Cl)cc3)CC2)n1	0.8	0.4	19.5	1.6	61.8*
c1cnn(-c2nc(N3CCOCC3)nc(N3CCOCC3)n2)c1	0.5	1.1	52.6*	1.1	-12.3
CC(C)c1ccc(NC(=O)C2C3C=CC4(CN(CCCN5CCOCC5)C(=O)C24)O3)cc1 (stereo not drawn)	1.3	0.9	-25.4	1.1	6.7
O=C(NC1=NCCS1)c1cc2ccccc2o1	0.7	0.7	28.0	0.9	25.9
C/C(=C\c1ccccc1)CN(C)CCN(C)C	1.3	1.1	-28.4	1.1	-9.6
Cn1c(CNC(=O)c2ccc(Cl)c(Cl)c2)nnc1SCC(=O)Nc1sc2c(c1C#N)CCCC2	0.8	0.9	21.0	0.9	10.7
CCN1CCN(S(=O)(=O)c2ccc(S(=O)(=O)NCC3CCCO3)cc2)CC1 (stereo not drawn)	1	1.1	1.2	1	-9.6
COc1ccc2c(c1)nc(SCC(=O)c1cccs1)n2C	0.8	0.5	24.2	0.9	50.6*
CC(C#N)Sc1nc2ccccc2c(=O)n1-c1ccccc1 (stereo not drawn)	0.7	1	33.4	0.9	-4.8
CCOC(=O)c1c(NC(=O)CCC(=O)N2CCOCC2)sc2c1CC(C)(C)OC2	1.2	0.7	-19.2	1.3	26.9
CCc1nnc(NC(=O)CSc2nnc(-c3c[nH]c4ccccc34)n2CCOC)s1	0.6	0.9	39.2	1.2	14.8
CCc1ccc(-c2nc(CSCC(=O)N3CCN(c4ccccn4)CC3)c(C)o2)cc1	0.4	0.6	64.4*	1.1	35.9
Cn1cccc1C(=O)OCC(=O)Nc1ccc2c(c1)CCC2	0.9	0.8	7.1	0.8	20.3
COc1cc2ccccc2c2c1CCCC2=O	1.4	0.4	-37.6	0.9	58.6*
COc1ccc(CC(=O)N2CCN(c3ccc(C4=NNC(=O)CC4C)cc3)CC2)cc1 (stereo not drawn)	0.9	0.9	6.1	1	6.4
O=S(=O)(NC1CC1)c1ccc(S(=O)(=O)N(Cc2ccccn2)C2CCCC2)cc1	0.3	0.4	70.8*	1.2	62.0*
CCOc1ccc(N(CC(=O)NC(C)(C)C)C(=O)c2ccco2)cc1	0.1	0.8	89.9*	1.1	21.6
O=C(CNC(=O)c1ccccc1)NCC1COc2ccccc2O1 (stereo not drawn)	0.8	0.7	16.5	0.7	26.5
CCOC(=O)C1=C(C)Nc2nnnn2C1c1ccc(OC)c(Br)c1 (stereo not drawn)	0.3	0.6	66.7*	1.1	40.5
CS(=O)(=O)c1cccc(C(=O)NC(c2ccccc2)c2ccccc2)c1	0	0.3	97.1*	1.2	74.6*
SMILES	CYP2C9 activ	CYP2C19 act	CYP2C9 inhib	PLAP act	CYP2C19 inh
COc1ccc(CNc2nc(NCc3ccc(OC)cc3)n(C(C)=O)n2)cc1	0.8	1.1	15.4	0.8	-6.4
CN(CC(=O)NC1CCCCC1)S(=O)(=O)c1cccc2nsnc12	1.1	1.1	-7.0	0.8	-7.0
CCOC(=O)N1CCC(N2Cc3cccc(C(=O)NC(C)c4ccc5c(c4)OCCO5)c3C2=O)CC1 (stereo not drawn)	0	0.2	98.5*	1.6	82.4*
N/C(=N\c1nc2c(c(=O)[nH]1)CCC2)Nc1ccccc1C(F)(F)F	.	.	.	1	.
Cc1ccc(O)c(C2=NNC(O)(C(F)(F)F)C2)c1 (stereo not drawn)	0.7	0.7	28.1	2.2*	30.4
O=C(Nc1ccccc1Cl)c1cc(S(=O)(=O)N2CCCCC2)ccc1N1CCOCC1	0.8	0.7	24.3	1.3	31.5
CCC(OC(=O)c1cccs1)C(=O)NCc1ccco1 (stereo not drawn)	0.6	0.2	43.8	1.4	83.3*
C=CCn1c(SCC(=O)c2[nH]c(C)c(C(C)=O)c2C)nnc1-c1ccncc1	0.8	0.1	23.9	1.5	85.8*
COc1ccccc1CNC(=O)c1ccccc1OC	3.8*	0.2	-283.7	0.8	76.6*
Cc1[nH]n(-c2ccccc2)c(=O)c1C(C[N+](=O)[O-])c1ccc(Br)cc1 (stereo not drawn)	0.1	0.5	94.9*	1	53.2*

High-throughput results: PubChem BioAssay, Sanford-Burnham Center for Chemical Genomics
